The nature of experiment [1]: qHTS assay to identify small molecule antagonists of the thyroid receptor (TR) signaling pathway - cell viability counter screen (AID 743064). Note: nearly all actives have a fitted effect of over 50% in size. Note: potency is the fitted concentration of half-maximal effect. A digest of the protocol: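 CellTiter-Fluor readout, 30 min at 37 °C/5% CO2, following 23.5 h incubation of GH3.TRE-Luc cells with test compound and 1 nM T3 (final).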
A general note: qHTS replaces the single test concentration by a dilution series.

The nature of experiment [2]: qHTS assay to identify small molecule antagonists of the thyroid receptor (TR) signaling pathway (AID 743065). Note: nearly all actives have a fitted effect of over 55% in size. Note: potency is the fitted concentration of half-maximal effect. The method in brief:
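Antagonism measured as loss of luciferase signal in GH3 cells stably carrying a TRE-luciferase reporter, co-treated with compound and T3 (1 nM final) for 23.5 h at 37 C. Viability was read in the same well by CellTiter-Fluor.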

The test system of experiment [3] is thyroid hormone receptor (rat, GH3 cells). The experiment in a line: qHTS assay to identify small molecule agonists of the thyroid receptor (TR) signaling pathway (AID 743066; calls by dose curve).
The target in experiment [4] is Estrogen receptor (Homo sapiens) (UniProt P03372). The experiment in a line: qHTS assay to identify small molecule antagonists of the estrogen receptor alpha (ER-alpha) signaling pathway (AID 743069; active = well fitted curve in the direction sought with a large enough effect in the signal ratio in the repeat runs, not every such curve was filed as active; inconclusive = weak or mixed curves, or effect the other way; inactive = no such curve, though single readings can be large or run the other way; the % refers to the signal ratio; note: potency is the fitted concentration of half-maximal effect). A digest of the protocol: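 Compound effects are measured against 17beta-estradiol stimulation in HEK293 cells with a UAS-controlled beta-lactamase reporter for ER-alpha. Exposure lasts 18 hr at 37C; LiveBLAzer B/G FRET substrate follows for 2 hr at room temperature.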
Estrogen receptor (Homo sapiens), sequence (P03372 whole entry, looked up): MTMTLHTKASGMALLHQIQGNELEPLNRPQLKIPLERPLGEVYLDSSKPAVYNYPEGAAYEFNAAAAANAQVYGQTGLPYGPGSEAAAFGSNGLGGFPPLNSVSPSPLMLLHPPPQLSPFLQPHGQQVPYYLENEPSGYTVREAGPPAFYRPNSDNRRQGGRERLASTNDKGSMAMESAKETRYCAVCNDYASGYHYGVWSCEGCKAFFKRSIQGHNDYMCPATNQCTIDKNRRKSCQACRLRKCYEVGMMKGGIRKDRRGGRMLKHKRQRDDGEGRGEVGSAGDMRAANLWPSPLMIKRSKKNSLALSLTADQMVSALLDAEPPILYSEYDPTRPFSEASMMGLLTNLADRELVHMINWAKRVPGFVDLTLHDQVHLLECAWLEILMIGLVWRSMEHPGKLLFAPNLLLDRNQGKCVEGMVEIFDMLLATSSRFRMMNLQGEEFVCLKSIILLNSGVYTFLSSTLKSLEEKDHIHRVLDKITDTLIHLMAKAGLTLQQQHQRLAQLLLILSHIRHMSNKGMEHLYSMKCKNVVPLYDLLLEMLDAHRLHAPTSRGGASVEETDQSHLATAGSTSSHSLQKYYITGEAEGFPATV

Experiment [5] is described as follows: qHTS assay to identify small molecule antagonists of the estrogen receptor alpha (ER-alpha) signaling pathway - cell viability counter screen (AID 743074; calls by dose curve;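 note: HEK293 cells carrying ER-alpha-UAS-bla reporter stimulated with 17beta-estradiol; nearly all actives have a fitted effect of over 45% in size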; note: potency is the fitted concentration of half-maximal effect).
Experiment [6] concerns the target Estrogen receptor (Homo sapiens) (UniProt P03372). The experiment in a line: qHTS assay to identify small molecule agonists of the estrogen receptor alpha (ER-alpha) signaling pathway (AID 743075; calls by dose curve; note: potency is the fitted concentration of half-maximal effect).
Experiment [7] has the same target. The experiment in a line: qHTS assay to identify small molecule agonists of the estrogen receptor alpha (ER-alpha) signaling pathway using the BG1 cell line (AID 743079). Note: nearly all actives have a fitted effect of over 20% in size. Note: potency is the fitted concentration of half-maximal effect.
The nature of experiment [8]: qHTS assay to identify small molecule antagonists of the estrogen receptor alpha (ER-alpha) signaling pathway using the BG1 cell line - cell viability counter screen (AID 743081).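 Note: compound given together with 17beta-estradiol as the ER stimulus; nearly all actives have a fitted effect of over 45% in size.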 Note: potency is the fitted concentration of half-maximal effect.
A further experiment has as its target Aromatase (Homo sapiens) (UniProt P11511). The experiment in a line: qHTS assay to identify aromatase inhibitors (AID 743083). Note: nearly all actives have a fitted effect of over 55% in size. Note: potency is the fitted concentration of half-maximal effect.
A short description of experiment [9]: qHTS assay to identify small molecule antagonists of the estrogen receptor alpha (ER-alpha) signaling pathway using the BG1 cell line (AID 743080; calls by dose curve;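 note: BG1 cells stimulated with 17beta-estradiol alongside compound; series mostly up to about 70 µM; nearly all actives have a fitted effect of over 25% in size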). A digest of the protocol:
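Readout is ONE-Glo luminescence, taken 30 min at room temperature after reagent addition, preceded by a CellTiter-Fluor viability read; BG1-Luc-4E2 cells had received compound and 17beta-estradiol for 21.5 h at 37 C.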

SMILES strings stand for the structures. Several values for one entry are separate records, joined by “and”; a condition that tells them apart may be missing. Identical values can stand only once. Where a structure was tested more than once in an assay, its records may differ in their call. Activity calls are given as the source filed them. Unless noted, calls come from the whole dose curve; as a rule, active = well fitted curve in the direction sought with a large enough effect in the repeat runs; inconclusive = weak or mixed curves; inactive = no such curve, though single readings can be large; an effect the other way counts as inactive or inconclusive.

Aromatase (Homo sapiens), sequence (P11511 whole entry, looked up): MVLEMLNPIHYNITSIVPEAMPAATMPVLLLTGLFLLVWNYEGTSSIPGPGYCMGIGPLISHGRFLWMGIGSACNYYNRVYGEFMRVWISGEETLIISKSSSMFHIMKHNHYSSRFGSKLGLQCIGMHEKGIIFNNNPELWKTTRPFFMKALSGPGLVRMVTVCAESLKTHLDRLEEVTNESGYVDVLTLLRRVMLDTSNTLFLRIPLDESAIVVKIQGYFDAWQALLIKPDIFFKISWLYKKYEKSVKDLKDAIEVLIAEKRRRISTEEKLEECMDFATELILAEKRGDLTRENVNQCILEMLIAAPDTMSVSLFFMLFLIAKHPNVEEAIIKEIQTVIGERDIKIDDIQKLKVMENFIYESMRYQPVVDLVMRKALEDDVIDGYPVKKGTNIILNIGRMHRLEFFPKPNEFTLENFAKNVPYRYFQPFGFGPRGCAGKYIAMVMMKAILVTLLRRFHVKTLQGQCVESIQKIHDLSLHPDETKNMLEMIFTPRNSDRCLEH

In the case of `O=C(O)CCCCC(=O)O`, the Potency entry in [1], in experiment [2], in experiment [3], in experiment [4], in experiment [5] and in [6] was “inactive” each time. Further, the Potency result (in experiment [7]; in experiment [8]; with Aromatase (Homo sapiens)) was “inactive” in each case.
Regarding `Cc1cc(=O)[nH]c(=S)[nH]1`, the Potency entry in experiment [1], in [3], in [4], in experiment [5], in experiment [6] and in experiment [7] was “inactive” each time. Further, the Potency result (in [9]; in [8]; with Aromatase (Homo sapiens)) was “inactive” throughout.
Take `O=C(O)c1cccc([N+](=O)[O-])c1`: the Potency result (in [1]; in experiment [2]; in experiment [3]; in experiment [5]; in [8]; in the experiment with Aromatase (Homo sapiens)) was “inactive” throughout.
For the compound `N=C(N)c1ccc(OCCCCCOc2ccc(C(=N)N)cc2)cc1`, the Potency in experiment [1] was 60.8 µM (active) and 46.4 µM (active); in [2], 26.6 µM (active) and 60.8 µM (active) and 58.4 µM (active); in experiment [4], 12 µM [inconclusive] (active) and 15.4 µM [inconclusive] (active) and 46.8 µM [inconclusive] (active); with Aromatase (Homo sapiens), 26.1 µM (active). The Potency entry in experiment [3], in [5], in [6] and in [8] was “inactive” each time.
For the compound `Nc1ccn([C@H]2CC[C@@H](CO)O2)c(=O)n1`, the Potency entry in experiment [1], in experiment [3], in experiment [4], in [5], in experiment [6] and in [7] was “inactive” in each case. Also, the Potency entry (in experiment [8]; in the experiment with Aromatase (Homo sapiens)) was “inactive” throughout.
Consider `O=C(O)C(=O)O`, for which the Potency result (in [1]; in [5]; in experiment [8]; with Aromatase (Homo sapiens)) was “inactive” throughout.
`OCCc1ccccc1`: the Potency result (in experiment [1]; in [3]; in experiment [5]; in experiment [8]; with Aromatase (Homo sapiens)) was “inactive” each time.
Take `CCCCOC(=O)CC(CC(=O)OCCCC)(OC(C)=O)C(=O)OCCCC`: the Potency result (in experiment [1]; in [3]; in [5]; in experiment [8]; with Aromatase (Homo sapiens)) was “inactive” throughout.
Consider `CC(O)CN(CCN(CC(C)O)CC(C)O)CC(C)O` (centres undefined), for which the Potency result (in experiment [1]; in experiment [5]; in experiment [8]; with Aromatase (Homo sapiens)) was “inactive” each time.
Consider `C1N2CN3CN1CN(C2)C3`, for which the Potency entry (in experiment [1]; in experiment [3]; in experiment [5]; in experiment [8]; in the experiment with Aromatase (Homo sapiens)) was “inactive” each time.
Regarding `Nc1ccc(S(=O)(=O)Nc2nccs2)cc1`, the Potency entry in experiment [1], in experiment [4], in experiment [5], in [6], in experiment [7] and in experiment [8] was “inactive” in each case. Moreover, the Potency entry with Aromatase (Homo sapiens) was “inactive”.
Turning to `O=c1ccc2ccccc2o1`, the Potency entry in experiment [1], in [3], in experiment [4], in experiment [5], in experiment [6] and in experiment [8] was “inactive” each time. Further, in the experiment with Aromatase (Homo sapiens), the Potency entry is “inactive”. In experiment [7], the Potency was 18.8 µM (active) and inactive.
Regarding `C[C@]12C=CC(=O)C=C1CC[C@@H]1[C@@H]2[C@@H](O)C[C@@]2(C)[C@H]1CC[C@]2(O)C(=O)CO`, the Potency entry in [1], in [3], in [5], in experiment [6], in [7] and in experiment [8] was “inactive” each time. Also, the Potency result with Aromatase (Homo sapiens) is “inactive”.
As to `O=C(O)CCCCCCCC(=O)O`, the Potency entry (in [1]; in experiment [3]; in experiment [5]; in experiment [8]; in the experiment with Aromatase (Homo sapiens)) was “inactive” throughout.
In the case of `Nc1ccc(C(=O)O)cc1`, the Potency result (in experiment [4]; in [5]; in experiment [6]; in experiment [7]; in experiment [8]; with Aromatase (Homo sapiens)) was “inactive” throughout.
On to `CCOc1ccc(NC(=O)CC(C)O)cc1` (centres undefined), for which the Potency result (in experiment [1]; in experiment [3]; in [5]; in [8]; with Aromatase (Homo sapiens)) was “inactive” each time.
As for `O=C(c1ccccc1)C(O)c1ccccc1` (centres undefined), the Potency entry (in experiment [1]; in experiment [3]; in [5]; in experiment [8]; in the experiment with Aromatase (Homo sapiens)) was “inactive” throughout.
As for `O=S(=O)(O)NC1CCCCC1`, the Potency entry (in experiment [1]; in [3]; in experiment [5]; in experiment [8]; with Aromatase (Homo sapiens)) was “inactive” each time.
On to `NC(=O)c1cnccn1`, for which the Potency result in experiment [1], in [4], in [5], in experiment [6], in experiment [7] and in [8] was “inactive” each time. Also, the Potency result with Aromatase (Homo sapiens) is “inactive”.
As to `O=C(c1ccccc1)c1ccccc1`, the Potency result (in experiment [1]; in [5]; in [8]; with Aromatase (Homo sapiens)) was “inactive” each time.
Turning to `Cc1ccccc1C(OCCN(C)C)c1ccccc1` (centres undefined), the Potency entry in experiment [3], in experiment [4], in [5], in experiment [6], in [7] and in experiment [8] was “inactive” each time. In addition, the Potency entry in the experiment with Aromatase (Homo sapiens) was “inactive”.
For the compound `Nc1ccc(O)c(C(=O)O)c1`, the Potency entry (in experiment [1]; in experiment [4]; in [5]; in [6]; in [8]; in the experiment with Aromatase (Homo sapiens)) was “inactive” throughout. In experiment [7], the Potency entry was “inactive and 68.6 µM (active)”.
Turning to `O=S(=O)(O)c1ccc2cc(O)ccc2c1`, the Potency result (in experiment [1]; in [3]; in experiment [5]; in experiment [8]; with Aromatase (Homo sapiens)) was “inactive” each time.
`COc1c2occc2cc2ccc(=O)oc12`: the Potency result in [5] is “inactive and 1.74 µM (active)”. Moreover, the Potency entry in experiment [8] is “inactive”.
As for `NC(N)=O`, the Potency result in experiment [1], in [3], in experiment [4], in experiment [5], in experiment [6] and in experiment [7] was “inactive” each time. The Potency entry (in experiment [8]; with Aromatase (Homo sapiens)) was “inactive” each time.
As to `CC(=O)NS(=O)(=O)c1ccc(N)cc1`, the Potency result in experiment [1], in experiment [3], in experiment [4], in experiment [5], in experiment [6] and in [7] was “inactive” each time. The Potency result (in experiment [8]; with Aromatase (Homo sapiens)) was “inactive” each time.
For the compound `Oc1ccc(/C=C/c2cc(O)cc(O)c2)cc1`, the Potency entry was “inactive and 27.6 µM (active) and 27.3 µM (active)” in experiment [1]; 6.44 µM [inconclusive] (active) and 8.8 nM [inconclusive] (active) and 19.5 µM [inconclusive] (active) in experiment [6]; 7.17 µM (active) and 15.5 µM (active) and 9.69 µM (active) in experiment [7]. Besides, the Potency result in experiment [3], in experiment [5] and in [8] was “inactive” in each case.
On to `CNC[C@H](O)c1cccc(O)c1`, for which the Potency result (in [1]; in experiment [3]; in experiment [8]; with Aromatase (Homo sapiens)) was “inactive” each time. For the same compound, in experiment [5], the Potency result was “inactive and 3.89 µM (active)”.
In the case of `C/C=C/c1ccc(OC)cc1`, the Potency result (in experiment [1]; in experiment [3]; in experiment [5]; in experiment [8]; in the experiment with Aromatase (Homo sapiens)) was “inactive” each time.
As for `Cc1ccc(C)c(OCCCC(C)(C)C(=O)O)c1`, the Potency entry in experiment [1], in experiment [3], in experiment [4], in experiment [5], in [6] and in experiment [7] was “inactive” in each case. Also, the Potency entry (in experiment [8]; with Aromatase (Homo sapiens)) was “inactive” in each case.
As for `CCCCCCCCCCCCCCCC(=O)O`, the Potency result (in experiment [1]; in experiment [3]; in experiment [5]; in [8]; with Aromatase (Homo sapiens)) was “inactive” in each case.
As for `Nc1ccc(S(=O)(=O)c2ccc(N)cc2)cc1`, the Potency result in [3], in experiment [4], in experiment [5], in [6], in experiment [7] and in experiment [8] was “inactive” in each case. The Potency entry in the experiment with Aromatase (Homo sapiens) is “inactive”.
In the case of `Cc1noc(NS(=O)(=O)c2ccc(N)cc2)c1C`, the Potency entry in experiment [1], in [3], in [4], in experiment [5], in experiment [6] and in experiment [8] was “inactive” each time. Further, in the experiment with Aromatase (Homo sapiens), the Potency result is “inactive”. Moreover, in experiment [7], the Potency is 29.8 µM (active) and inactive.
`O=NO`: the Potency result (in experiment [1]; in experiment [3]; in experiment [5]; in experiment [8]; with Aromatase (Homo sapiens)) was “inactive” in each case.
Consider `O=C(O)c1cc(N=Nc2ccc(S(=O)(=O)Nc3ccccn3)cc2)ccc1O`, for which the Potency result (in experiment [5]; in the experiment with Aromatase (Homo sapiens)) was “inactive” in each case. The Potency in experiment [8] is 34.5 µM (active).
As to `CC(C)[C@@H]1CC[C@@H](C)C[C@H]1O`, the Potency entry (in [1]; in experiment [3]; in experiment [5]; in experiment [8]; with Aromatase (Homo sapiens)) was “inactive” throughout.
For the compound `CCCCC(CC)COC(=O)/C=C/c1ccc(OC)cc1` (centres undefined), the Potency entry in [1], in experiment [3], in experiment [4], in [5], in experiment [6] and in experiment [7] was “inactive” in each case. For the same compound, the Potency entry (in experiment [8]; with Aromatase (Homo sapiens)) was “inactive” throughout.
Consider `O=C(O)c1cccnc1`, for which the Potency entry (in experiment [1]; in [3]; in experiment [5]; in experiment [8]; with Aromatase (Homo sapiens)) was “inactive” in each case.
`CC(=O)OCC(COC(C)=O)OC(C)=O`: the Potency entry (in experiment [1]; in experiment [3]; in experiment [5]; in experiment [8]; in the experiment with Aromatase (Homo sapiens)) was “inactive” throughout.
For the compound `NC(=O)NC1NC(=O)NC1=O` (centres undefined), the Potency entry (in experiment [1]; in experiment [3]; in [5]; in [8]; with Aromatase (Homo sapiens)) was “inactive” throughout.
As for `O=C1NC(=O)c2ccccc21`, the Potency result (in experiment [1]; in experiment [3]; in [5]; in experiment [8]; in the experiment with Aromatase (Homo sapiens)) was “inactive” throughout.

Values taken from PubChem BioAssay (Tox21).
